Consider 67 compounds from ChEMBL document CHEMBL4513216, “Probing the Open Global Health Chemical Diversity Library for Multistage-Active Starting Points for Next-Generation Antimalarials” (ACS Infect Dis, 2020).

Among all 68,000 compounds or so, about 2,700 (4%) showed an effect of 50% or more. The list comes from a sample in which strong results are over-represented; it also holds similar structures and randomly drawn compounds.

This test concerns Plasmodium berghei. Put plainly: Screen against P. berghei liver stage (PbLuc), transformed with Luciferase, at 2uM. It is filed as functional, HepG2. To be noted: tested at 2 uM.
On to `Cc1n[nH]c2c1C(c1ccc(Cl)cc1)SCC(=O)N2` (configuration not stated), for which the INHIBITION amounted to 47.85%.

In the case of `Cc1cc(-c2c(C)c(-c3cnn(C)c3)nc(N)c2C#N)oc1C`, the INHIBITION is reported as 23.43%.

Regarding `CN(CCc1cccs1)C(=O)Nc1cccc(S(C)(=O)=O)c1`, the INHIBITION is -7.16%.

`Cc1nc(CO[C@H]2CN(Cc3cccs3)[C@@H]3COC[C@H]23)cs1`: the INHIBITION was determined as 56.76%.

For `CCN(c1ccc(C(=O)N2CCC(C)CC2)cc1)S(=O)(=O)CC`, the INHIBITION was found to be 9.63%.

Consider `CC(Cn1cccn1)NC(=O)NCc1cccnc1OC1CCCC1` (configuration not stated), for which the INHIBITION is recorded as 39.32%.

On to `Cc1ccc(C(=O)N2CCC3(CCC(C(=O)NCC4CC4)O3)CC2)o1` (configuration not stated), for which the INHIBITION was 38.09%.

For `CN(C)C(=O)[C@H]1CCS(=O)(=O)[C@@H]2CN(c3ncc(F)cn3)C[C@H]12`, the INHIBITION is on record as 32.26%.

For `CSc1ccc2c(C)cc(N[C@@H](C)CO)nc2c1`, the INHIBITION worked out at 71.67%.

Turning to `Cc1nc(CN2CCCC(c3nccs3)C2)cs1` (configuration not stated), the INHIBITION turned out to be -33.32%.

With `CC(=O)NCC1CCC2(CCN(c3ncnc4oc(C)nc34)CC2)O1` (configuration not stated), the INHIBITION was -7.91%.

With `O=C1NC2(CCN(Cc3nccs3)CC2)CC1c1ccncc1` (configuration not stated), the INHIBITION is recorded as 53.54%.

`Cc1cc(N2CCN(Cc3ccccc3)CC(O)C2)nc(N)n1` (configuration not stated): the INHIBITION is reported as 24.44%.

As for `C[C@H]1C[C@@H]2CCN(Cc3ccccn3)C[C@H]2O1`, the INHIBITION came to 0.78%.

In the case of `O=C(NCCc1cscn1)c1coc(CN2CCOCC2)c1`, the INHIBITION was -0.28%.

For `Cc1cc(C)n(CC2CN(CC(=O)N3CCC3)CCO2)n1` (configuration not stated), the INHIBITION is given as -9.17%.

Turning to `Cn1ccnc1CN(CCO)C(=O)c1cc2ccccc2o1`, the INHIBITION came out at 22.27%.

Take `O=C(N[C@@H]1CN(Cc2ccc3[nH]ccc3c2)C[C@H]1O)c1cscn1`: the INHIBITION is -0.83%.

Consider `Cn1c(=O)ccn(CC(=O)Nc2cnccc2O)c1=O`, for which the INHIBITION is reported as 16.37%.

Turning to `CC(C)COC(C)C(=O)N1CCCCCC1` (configuration not stated), the INHIBITION worked out at 7.46%.

Take `CC(C)(C)C(=O)NCCCn1cncn1`: the INHIBITION is 32.55%.

Take `CCn1ccnc1CN1CCCC1c1c(C)nn(C)c1OC` (configuration not stated): the INHIBITION is listed as -69.19%.

Regarding `CCCc1cnc(C)nc1N1CCC(Cc2cccc(C(N)=O)c2)C1` (configuration not stated), the INHIBITION is on record as -9.75%.

As to `COc1ccccc1Nc1nc2c(s1)C(=O)CN(C(=O)CC(C)C)C2`, the INHIBITION is given as 2.6%.

For the compound `CC(C)n1nc(CN2CCCC2)c2c1CN(CC1CC1)CC2`, the INHIBITION is -29%.

As to `Cc1nc(CN2CCN(C(=O)CCc3ccco3)CC2)cs1`, the INHIBITION is 60.09%.

Regarding `O=C(C(c1ccc(F)cc1)N1CCCCC1)N1CCn2cncc2C1` (configuration not stated), the INHIBITION is 50.59%.

As for `O=C(NCCN1CCOCC1)C1=NOC2(CCN(Cc3nccs3)C2)C1` (configuration not stated), the INHIBITION is listed as 50.9%.

Consider `CN(C)C(=O)c1ccc(NCCNc2ccc3ccccc3n2)nc1`, for which the INHIBITION is -37.09%.

As for `CN1CCN(CCc2ncnn2-c2ccc3c(c2)OCO3)CC1`, the INHIBITION was 65.76%.

Consider `CC(NC(=O)N1CCC(OCc2ccccc2)CC1)c1nncn1C` (configuration not stated), for which the INHIBITION is listed as 29.11%.

For `CCC(O)CN1CCN(C(=O)c2ccn(-c3ccccc3)n2)CC1` (configuration not stated), the INHIBITION is reported as 14.97%.

Regarding `CC(CN1CCOCC1)N(Cc1ccccc1)Cc1ccncc1` (configuration not stated), the INHIBITION is 8.73%.

For `CC(NCC1CCN(CCO)CC1)c1ccc(F)c(Cl)c1` (configuration not stated), the INHIBITION is -111.19%.

In the case of `O=C(CCn1ccccc1=O)N1CCCC(COc2ccc(F)cc2)C1` (configuration not stated), the INHIBITION is on record as 8.25%.

Take `c1c(CN2CCCC2)nc2n1CCNC2`: the INHIBITION is reported as -102.41%.

With `CCC(CO)NCc1ccc(-c2ccc(Cl)cc2)o1` (configuration not stated), the INHIBITION is 2.25%.

Turning to `CCc1nc(C2CCCN2Cc2ccno2)no1` (configuration not stated), the INHIBITION turned out to be -62.13%.

Take `Cc1ocnc1C(=O)N1CC[C@@H](O)[C@@H](O)[C@H](N2CCC(F)(F)CC2)C1`: the INHIBITION is listed as 7.4%.

`COCc1cc(N2CCc3onc(-c4cccc(OC)c4)c3C2)ncn1`: the INHIBITION came to 5.28%.

Consider `CCC(C)[C@H](NC(=O)c1ccc(F)cc1-n1cnnn1)C(=O)OC` (some centres not stated), for which the INHIBITION amounted to 24.67%.

In the case of `Cc1nc(N2CCCC2)nc2c1CCN(C(=O)CC1CC1)CC2`, the INHIBITION worked out at -24.79%.

Take `Cc1nc(CNCc2c(C)nn(C)c2N2CCOCC2)cs1`: the INHIBITION is reported as -14.3%.

With `NC(=O)N1CCc2ncc(CNC(=O)CC3CC3)n2CC1`, the INHIBITION is recorded as 25.08%.

In the case of `O=C(CN1C=Nc2ccccc2S1(=O)=O)NCc1ccccc1F`, the INHIBITION was found to be 68.24%.

As to `CC(C)c1ccc(S(=O)(=O)N2CCCC3(CCCN3S(C)(=O)=O)C2)cc1` (configuration not stated), the INHIBITION was determined as 42.62%.

For `CCN1CCN(C2CCN(Cc3cc(C)on3)CC2)C1=O`, the INHIBITION came to -14.11%.

Take `O=C1NC[C@@]2(C(=O)O)CN(Cc3cccc(Oc4ccccc4)c3)C[C@@H]12`: the INHIBITION is 24.55%.

On to `Cc1nonc1C1CCCN1C(=O)c1cn2ccsc2n1` (configuration not stated), for which the INHIBITION is given as -120.95%.

For `c1ccc(CN2CC[C@]3(C[C@@H](Oc4ccccn4)CO3)C2)nc1`, the INHIBITION turned out to be 8.1%.

As for `CC(C)CC(=O)N1CC(=O)N(Cc2ccco2)CC(O)C1` (configuration not stated), the INHIBITION is -6.69%.

With `CSc1ccccc1CN1C[C@@H]2CC[C@H]1CN(Cc1[nH]cnc1C)C2`, the INHIBITION is reported as 8.26%.

Turning to `CN(C)C1CCCN(C(=O)NCCC(=O)N2CCCCCC2)C1` (configuration not stated), the INHIBITION amounted to -17.01%.

On to `Cc1nn(C)c(C)c1C(=O)NCc1ccnc(OCC(F)(F)F)c1`, for which the INHIBITION was 11.09%.

With `CN(Cc1ccsc1)C(=O)c1ccc(C2CCCO2)s1` (configuration not stated), the INHIBITION is on record as -15.11%.

As for `O=C(c1cc(-c2ccco2)nc2c(Cl)cccc12)N1CC[C@H]2CNC[C@H]21`, the INHIBITION is recorded as 53.98%.

As for `Cn1cc(C(=O)NCc2ccc(OC3CCCCC3)nc2)ccc1=O`, the INHIBITION is 2.66%.

For `Cc1nccc([C@@H]2C[C@@H]3CCN(S(=O)(=O)N(C)C)C[C@H]3O2)n1`, the INHIBITION stood at 54.16%.

For the compound `O=C(NC[C@H]1OC[C@@H](NCc2ccccc2F)[C@@H]1O)c1ccc(F)cc1`, the INHIBITION stood at -13.88%.

On to `Cc1ccc(C(=O)N2CCCC(n3cncn3)C2)o1` (configuration not stated), for which the INHIBITION is reported as 14.17%.

In the case of `CCc1ccc(C(=O)Nc2ccc(CC3CC(=O)NC3=O)cc2)s1` (configuration not stated), the INHIBITION was determined as -3.62%.

Consider `O=C(NCCCc1ccc(F)cc1)c1ccc(N2CCOCC2)cc1`, for which the INHIBITION turned out to be -26.8%.

With `CN(Cc1ccco1)[C@@H]1CN(Cc2ccncc2)C[C@@H]2CCCO[C@@H]21`, the INHIBITION turned out to be 60.93%.

For the compound `O=C(NC1CC1)N1CCN(c2cnccn2)CC1`, the INHIBITION is 11.24%.

`Cc1cccc(CN2C[C@@H]3COC[C@H](NS(C)(=O)=O)[C@@H]3C2)n1`: the INHIBITION is on record as 32.85%.

Take `CSc1ccc(C(=O)C2CCCN(C(=O)CCn3cncn3)C2)cc1` (configuration not stated): the INHIBITION is recorded as 55.25%.

Regarding `Cc1cncc(C2CCCN(Cc3ccncc3)C2)n1` (configuration not stated), the INHIBITION worked out at -33.09%.
